The results in this text go back to PubChem BioAssay (Tox21).

Active and inactive are the calls of the source. Unless noted, calls follow the shape of the dose curve; as a rule, active = well fitted curve in the direction sought with a large enough effect in the repeat runs; inconclusive = weak or mixed curves; inactive = no such curve, though single readings can be large; an effect the other way counts as inactive or inconclusive.

The nature of assay [1]: qHTS assay to identify small molecule antagonists of the glucocorticoid receptor (GR) signaling pathway - cell viability counter screen (AID 720693). Also: nearly all actives have a fitted effect of over 55% in size.
Assay [2] in a line: qHTS assay for identifying genotoxic compounds that show differential cytotoxicity against isogenic chicken DT40 cell lines with known DNA damage response pathways - Rev3 mutant cell line (AID 743014). Also: nearly all actives have a fitted effect of over 55% in size. Also: potency is read from the fitted curve at half-maximal effect.
Assay [3] can be described thus: qHTS assay to identify small molecule antagonists of the androgen receptor (AR) signaling pathway - cell viability counter screen (AID 743033; also: nearly all actives have a fitted effect of over 45% in size; also: potency is read from the fitted curve at half-maximal effect).
A short description of assay [4]: qHTS assay to identify small molecule antagonists of the androgen receptor (AR) signaling pathway using the MDA cell line - cell viability counter screen (AID 743041; also: nearly all actives have a fitted effect of over 45% in size). An outline of the steps: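 Cytotoxicity counter screen: MDA-kb2 AR-luc cells, compound + R1881, 16 h, 37C, 0% CO2; CellTiter-Fluor added at 15.5 h, fluorescence read after 30 min.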
The nature of assay [5]: qHTS assay to identify small molecule antagonists of the thyroid receptor (TR) signaling pathway - cell viability counter screen (AID 743064). Also: nearly all actives have a fitted effect of over 50% in size. Also: potency is read from the fitted curve at half-maximal effect. Summed up: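 Viability of T3-stimulated (1 nM final) GH3.TRE-Luc cells is measured by CellTiter-Fluor fluorescence after 23.5 h compound exposure at 37 °C plus 30 min reagent incubation.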
Assay [6] can be described thus: qHTS assay to identify small molecule antagonists of the thyroid receptor (TR) signaling pathway (AID 743065). Also: nearly all actives have a fitted effect of over 55% in size. Also: potency is read from the fitted curve at half-maximal effect. An outline of the steps: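 GH3.TRE-Luc rat pituitary cells (two TREs driving luciferase) were dosed with compound, then stimulated with 1 nM T3 (final) for 23.5 h at 37 C. ONE-Glo luminescence was the read-out, with CellTiter-Fluor fluorescence as the cytotoxicity counter-screen.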

Assay [7] deals with thyroid hormone receptor (rat, GH3 cells). Briefly: qHTS assay to identify small molecule agonists of the thyroid receptor (TR) signaling pathway (AID 743066; calls by dose curve).
Assay [8] can be described thus: qHTS assay to identify small molecule antagonists of the estrogen receptor alpha (ER-alpha) signaling pathway - cell viability counter screen (AID 743074; calls by dose curve;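 also: HEK293 cells carrying ER-alpha-UAS-bla reporter stimulated with 17beta-estradiol; nearly all actives have a fitted effect of over 45% in size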).
In assay [9] the target is Estrogen receptor (Homo sapiens) (UniProt P03372). In words: qHTS assay to identify small molecule agonists of the estrogen receptor alpha (ER-alpha) signaling pathway (AID 743075; calls by dose curve;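 also: HEK293 GripTite cells with ER-alpha and UAS-driven beta-lactamase reporter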; also: potency is read from the fitted curve at half-maximal effect).
Estrogen receptor (Homo sapiens), sequence (P03372 whole entry, looked up): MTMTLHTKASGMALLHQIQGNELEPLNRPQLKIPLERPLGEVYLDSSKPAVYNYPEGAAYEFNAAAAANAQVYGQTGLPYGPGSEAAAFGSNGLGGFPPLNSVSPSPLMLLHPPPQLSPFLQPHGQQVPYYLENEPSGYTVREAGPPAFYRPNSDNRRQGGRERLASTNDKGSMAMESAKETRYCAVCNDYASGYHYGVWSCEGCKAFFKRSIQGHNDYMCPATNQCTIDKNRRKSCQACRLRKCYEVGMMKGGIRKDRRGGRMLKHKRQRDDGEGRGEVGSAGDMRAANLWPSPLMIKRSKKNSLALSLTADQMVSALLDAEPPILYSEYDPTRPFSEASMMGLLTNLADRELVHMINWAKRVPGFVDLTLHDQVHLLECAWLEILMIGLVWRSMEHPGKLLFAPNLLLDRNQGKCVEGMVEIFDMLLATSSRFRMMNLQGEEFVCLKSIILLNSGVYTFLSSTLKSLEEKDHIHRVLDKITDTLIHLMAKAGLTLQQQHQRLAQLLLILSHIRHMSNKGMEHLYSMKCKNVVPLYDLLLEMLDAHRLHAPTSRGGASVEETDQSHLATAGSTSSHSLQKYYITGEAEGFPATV
Assay [10] shares this target. Briefly: qHTS assay to identify small molecule agonists of the estrogen receptor alpha (ER-alpha) signaling pathway using the BG1 cell line (AID 743079). Also: nearly all actives have a fitted effect of over 20% in size. Also: potency is read from the fitted curve at half-maximal effect.
Assay [11] is described as follows: qHTS assay to identify small molecule antagonists of the estrogen receptor alpha (ER-alpha) signaling pathway using the BG1 cell line (AID 743080; calls by dose curve;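 also: BG1 cells stimulated with 17beta-estradiol alongside compound; series mostly up to about 70 µM; nearly all actives have a fitted effect of over 25% in size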). An outline of the steps: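 Readout is ONE-Glo luminescence, taken 30 min at room temperature after reagent addition, preceded by a CellTiter-Fluor viability read; BG1-Luc-4E2 cells had received compound and 17beta-estradiol for 21.5 h at 37 C.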

Assay [12] is described as follows: qHTS assay to identify small molecule antagonists of the estrogen receptor alpha (ER-alpha) signaling pathway using the BG1 cell line - cell viability counter screen (AID 743081).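 Also: compound given together with 17beta-estradiol as the ER stimulus; series mostly up to about 70 µM; nearly all actives have a fitted effect of over 45% in size.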
The next assay addresses Aromatase (Homo sapiens) (UniProt P11511). Briefly: qHTS assay to identify aromatase inhibitors (AID 743083). Also: nearly all actives have a fitted effect of over 55% in size. Also: potency is read from the fitted curve at half-maximal effect.
Assay [13] in a line: qHTS assay for identifying genotoxic compounds that show differential cytotoxicity against isogenic chicken DT40 cell lines with known DNA damage response pathways - Rad54/Ku70 mutant cell line (AID 743015). Also: nearly all actives have a fitted effect of over 60% in size. Also: potency is read from the fitted curve at half-maximal effect.
Assay [14] addresses Estrogen receptor (Homo sapiens) (UniProt P03372). In words: qHTS assay to identify small molecule antagonists of the estrogen receptor alpha (ER-alpha) signaling pathway (AID 743069; active = well fitted curve in the direction sought with a large enough effect in the signal ratio in the repeat runs, not every such curve was filed as active; inconclusive = weak or mixed curves, or effect the other way; inactive = no such curve, though single readings can be large or run the other way; the % refers to the signal ratio). Summed up: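 Beta-lactamase FRET fluorescence is read after 2 hr at room temperature with LiveBLAzer B/G substrate. Before that, ER-alpha-bla HEK293 cells sit 4 hr after plating, then receive compound plus 17beta-estradiol and incubate 18 hr at 37C.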

Assay [15] has as its target Androgen receptor (Homo sapiens) (UniProt P10275). In words: qHTS assay to identify small molecule agonists of the androgen receptor (AR) signaling pathway using the MDA cell line (AID 743040; also: nearly all actives have a fitted effect of over 20% in size). Summed up: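 Luciferase read-out, ONE-Glo, 30 min RT. Cells: MDA-kb2 AR-luc, MMTV promoter with AR and GR response elements. Compound exposure 16 h, 37C, 0% CO2, after 5 h pre-incubation. qHTS agonist mode.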

Assay [16] shares this target. In words: qHTS assay to identify small molecule antagonists of the androgen receptor (AR) signaling pathway using the MDA cell line (AID 743042; also: nearly all actives have a fitted effect of over 55% in size). An outline of the steps: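 MDA-kb2 breast carcinoma cells carrying MMTV-luciferase (AR/GR responsive) were co-treated with compounds and the agonist R1881 for 16 h at 37C. Inhibition read as ONE-Glo luminescence; CellTiter-Fluor fluorescence measured in parallel for cytotoxicity.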

Assay [17] can be described thus: qHTS assay for identifying genotoxic compounds that show differential cytotoxicity against isogenic chicken DT40 cell lines with known DNA damage response pathways - wild type cell line (AID 743012). Also: nearly all actives have a fitted effect of over 60% in size. Summed up: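 CellTiter-Glo luminescence readout of viability in wild type DT40 cells after 40 h compound exposure at 37 C/5% CO2; 300 cells/well; reagent incubated 30 min at room temperature before reading.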

The target in assay [18] is Androgen receptor (Homo sapiens) (UniProt P10275). Briefly: qHTS assay to identify small molecule agonists of the androgen receptor (AR) signaling pathway (AID 743036; active = well fitted activation curve with a large enough effect in the signal ratio in the repeat runs, with a control signal flat, not every such curve was filed as active; inconclusive = weak or mixed curves, or effect the other way; inactive = no such curve, though single readings can be large or run the other way; the % refers to the signal ratio). An outline of the steps:
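Screening used 2,000 AR-bla HEK293 cells per well, treated 16 h at 37C with test compounds in DMSO alongside positive and DMSO-only controls; beta-lactamase activity was then read by LiveBLAzer B/G FRET fluorescence after 2 h at room temperature.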

Androgen receptor (Homo sapiens), sequence (P10275 whole entry, looked up): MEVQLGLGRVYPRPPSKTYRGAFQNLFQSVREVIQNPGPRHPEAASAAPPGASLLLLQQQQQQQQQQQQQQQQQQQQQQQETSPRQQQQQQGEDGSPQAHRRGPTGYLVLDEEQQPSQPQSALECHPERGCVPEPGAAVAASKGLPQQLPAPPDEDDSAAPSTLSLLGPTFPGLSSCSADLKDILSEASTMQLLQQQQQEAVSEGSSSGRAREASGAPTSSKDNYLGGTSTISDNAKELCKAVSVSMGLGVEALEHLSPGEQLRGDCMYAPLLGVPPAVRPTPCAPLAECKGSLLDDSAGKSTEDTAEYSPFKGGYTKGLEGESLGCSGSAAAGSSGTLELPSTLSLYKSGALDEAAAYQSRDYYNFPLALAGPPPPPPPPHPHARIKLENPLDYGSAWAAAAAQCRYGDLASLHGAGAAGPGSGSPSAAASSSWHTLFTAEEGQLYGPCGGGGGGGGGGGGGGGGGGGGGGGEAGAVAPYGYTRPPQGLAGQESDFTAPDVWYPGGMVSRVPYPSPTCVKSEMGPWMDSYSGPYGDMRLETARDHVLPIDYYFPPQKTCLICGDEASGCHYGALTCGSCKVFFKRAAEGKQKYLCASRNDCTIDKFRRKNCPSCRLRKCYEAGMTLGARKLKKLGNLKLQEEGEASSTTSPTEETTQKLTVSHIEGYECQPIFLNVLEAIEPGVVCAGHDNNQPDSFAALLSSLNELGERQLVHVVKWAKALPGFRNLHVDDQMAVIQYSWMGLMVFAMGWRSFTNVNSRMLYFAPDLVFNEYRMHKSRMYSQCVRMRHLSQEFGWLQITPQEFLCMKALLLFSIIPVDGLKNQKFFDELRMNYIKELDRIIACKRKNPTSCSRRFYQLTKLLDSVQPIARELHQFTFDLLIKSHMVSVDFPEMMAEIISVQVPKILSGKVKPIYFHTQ
Aromatase (Homo sapiens), sequence (P11511 whole entry, looked up): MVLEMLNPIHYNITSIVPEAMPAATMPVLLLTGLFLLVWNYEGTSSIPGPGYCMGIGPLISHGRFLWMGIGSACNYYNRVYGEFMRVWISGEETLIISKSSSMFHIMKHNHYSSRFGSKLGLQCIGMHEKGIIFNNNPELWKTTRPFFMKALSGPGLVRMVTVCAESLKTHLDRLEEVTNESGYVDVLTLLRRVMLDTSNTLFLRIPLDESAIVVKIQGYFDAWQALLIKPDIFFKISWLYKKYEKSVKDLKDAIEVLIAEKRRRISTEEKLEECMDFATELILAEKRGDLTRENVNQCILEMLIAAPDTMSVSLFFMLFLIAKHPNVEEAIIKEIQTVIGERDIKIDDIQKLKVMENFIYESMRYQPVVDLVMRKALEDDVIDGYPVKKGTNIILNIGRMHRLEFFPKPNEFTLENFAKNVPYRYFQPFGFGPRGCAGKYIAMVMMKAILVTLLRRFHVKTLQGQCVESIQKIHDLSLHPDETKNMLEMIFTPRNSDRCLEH

As for `CCc1ccc(C(=O)NN(C(=O)c2cc(C)cc(C)c2)C(C)(C)C)cc1`, the Potency entry in assay [1], in assay [3], in assay [4], in assay [6], in [7] and in assay [8] was “inactive” throughout. In addition, the Potency result (in [9]; in assay [10]; in assay [11]; in [12]; with Aromatase (Homo sapiens)) was “inactive” each time. Besides, the Potency in assay [2] was 27.3 µM (active); in [5], 1.54 µM (active).

In the case of `COC(N)=O`, the Potency result in assay [1], in assay [13], in assay [3], in assay [4], in assay [5] and in assay [6] was “inactive” in each case. For the same compound, the Potency result in assay [7], in assay [14], in assay [8], in assay [9], in assay [10] and in assay [11] was “inactive” throughout. For the same compound, the Potency result (in assay [12]; in the assay with Aromatase (Homo sapiens)) was “inactive” each time.

Regarding `COc1cc(Cl)c(OC)cc1Cl`, the Potency result in assay [1], in assay [2], in assay [3], in [4], in assay [5] and in assay [6] was “inactive” throughout. Also, the Potency entry in assay [7], in [14], in assay [8], in assay [9], in assay [10] and in assay [11] was “inactive” each time. The Potency result (in assay [12]; with Aromatase (Homo sapiens)) was “inactive” throughout.

With `Nc1ccc([N+](=O)[O-])cc1[N+](=O)[O-]`, the Potency result in [1], in assay [3], in assay [15], in [16], in [7] and in [14] was “inactive” throughout. The Potency entry (in assay [8]; in [9]; in assay [10]; in assay [11]; in the assay with Aromatase (Homo sapiens)) was “inactive” throughout. Also, the results for the Potency in assay [2] and in assay [13] were 53.1 µM (active) and 66.8 µM (active), respectively.

Turning to `Nc1ccc(N=Nc2ccc(-c3ccc(N=Nc4c(S(=O)(=O)O)cc5cc(S(=O)(=O)O)c(N=Nc6ccccc6)c(O)c5c4N)cc3)cc2)c(N)c1`, the Potency result in assay [1], in assay [17], in assay [3], in [4], in assay [7] and in [9] was “inactive” in each case. The Potency result in assay [10], in assay [11] and in assay [12] was “inactive” each time.

With `NNC(=O)c1cccnc1`, the Potency entry in [1], in [17], in [3], in [4], in assay [5] and in [6] was “inactive” each time. Also, the Potency entry in assay [7], in [14], in assay [8], in assay [9], in assay [11] and in assay [12] was “inactive” in each case. Moreover, in the assay with Aromatase (Homo sapiens), the Potency result was “inactive”.

In the case of `NCCCNCCCN`, the Potency result in assay [1], in assay [15], in assay [16] and in assay [12] was “inactive” each time. In addition, the Potency is 62.1 µM (active) in assay [13]; 49.7 µM (active) in assay [3]; 62.1 µM (active) in assay [5]; 62.1 µM (active) in assay [6]; 62.1 µM (active) in the assay with Aromatase (Homo sapiens).

With `Clc1cc(Cl)c(Cl)c(Cl)c1`, the Potency entry in assay [1], in assay [17], in assay [3], in assay [4], in [5] and in [6] was “inactive” throughout. Moreover, the Potency result in assay [7], in assay [14], in assay [8], in [9], in assay [11] and in assay [12] was “inactive” throughout. Further, the Potency result with Aromatase (Homo sapiens) was “inactive”.

Turning to `O=C(NCc1cccnc1)Nc1ccc([N+](=O)[O-])cc1`, the Potency result in [1], in assay [17], in assay [3], in [7], in [14] and in [8] was “inactive” in each case. In addition, the Potency entry (in assay [9]; in assay [10]; in [11]; in assay [12]; with Aromatase (Homo sapiens)) was “inactive” in each case. The Potency in [6] was 68.6 µM (active).

`CCCC(=O)Cl`: the Potency entry in assay [1], in assay [17], in assay [3], in assay [4], in assay [5] and in assay [6] was “inactive” each time. Further, the Potency entry in assay [7], in [14], in assay [8], in assay [9], in [10] and in [11] was “inactive” in each case. The Potency entry (in assay [12]; in the assay with Aromatase (Homo sapiens)) was “inactive” throughout.

For the compound `CCOP(=S)(OCC)Oc1nc(Cl)c(Cl)cc1Cl`, the Potency entry in assay [1], in assay [2], in assay [13], in [3], in assay [15] and in assay [16] was “inactive” each time. Moreover, the Potency entry in assay [5], in [7], in [14], in [8], in [9] and in assay [10] was “inactive” each time. For the same compound, the Potency result (in assay [11]; in assay [12]; with Aromatase (Homo sapiens)) was “inactive” throughout. Also, the compound was classed as inactive in assay [18].

Consider `CCCCCCCCCC(=O)O[C@H]1CC[C@H]2[C@@H]3CCC4=CC(=O)CC[C@@H]4[C@H]3CC[C@]12C`, for which the Potency entry in assay [1], in [17], in assay [3], in assay [4], in assay [5] and in assay [6] was “inactive” throughout. In addition, the Potency entry (in assay [7]; in assay [11]; in assay [12]; with Aromatase (Homo sapiens)) was “inactive” throughout. Also, the Potency was 0.848 µM [inconclusive] (active) in [9] and 0.188 µM (active) in assay [10].
